Sa ugtP lethal = growth inhibition of S. aureus ugtP deletion strain | S. aureus RN4220 ugtP deletion, OD600 growth, 16 h | growth inhibition, % (test concentration not listed) | 330,000 compounds, 0.54% hits; in the data active = growth inhibition above about 68%;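 note: plate controls were untreated wells for no effect and antibiotic for full effect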
MazF activator = MazEF (E. coli) toxin RNase activation; P0AE70; FAM/BHQ RNA-DNA oligo cleavage fluorescence, 5 h; activation, % at 20 µM; 350,000 compounds, 0.32% hits; in the data active = activation above about 50%
Target sequence (P0AE70 whole entry, looked up): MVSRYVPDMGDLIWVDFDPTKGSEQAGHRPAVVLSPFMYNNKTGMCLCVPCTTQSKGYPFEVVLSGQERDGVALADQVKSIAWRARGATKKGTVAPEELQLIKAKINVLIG
Mtb hypoxia inh = inhibitors of hypoxia-regulated fluorescent reporter in Mycobacterium tuberculosis; M. tuberculosis hypoxia-regulated fluorescent reporter, fluorescence; fluorescence inhibition, % (no concentration beside the values); 300,000 compounds, 0.1% hits; in the data active = fluorescence inhibition mostly above about 23%, no sharp cut-off; inactive = mostly below about 17%
PfHsp40 yeast = restores yeast growth despite PfHsp40 toxicity; S. cerevisiae expressing PfHsp40, growth rescue, ATP luminescence; growth rescue, % at 12.5 µM; 340,000 compounds, 0.68% hits; AID 504582; in the data active = growth rescue above about 28%, passing the limit was not always enough;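 note: yeast W303a lacking pdr1 and pdr3 grown in galactose medium; growth measured after three days at 30 °C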
Sa RN4220 lethal = S. aureus RN4220 growth inhibition. OD600, 16 h. inhibition, % (concentration not given with the values). 330,000 compounds, 0.33% hits. AID 1259311; in the data active = inhibition above about 85%;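 note: plate controls were untreated cells for no effect and reference antibiotic for full effect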
TcdB inh = inhibitors of Clostridioides difficile toxin B glycohydrolase | inhibition, % at 9.99 µM | P18177 | TcdB glycohydrolase enzymatic assay, plate reader | 350,000 compounds, 0.24% hits; in the data active = inhibition above about 10%
Starred values were filed as active, the others as inactive; . = not tested or not shown. Sampled rows, rich in hits. Any-hit rate of the full collection: about 1.3%.

SMILES	Sa ugtP lethal	MazF activator	Mtb hypoxia inh	PfHsp40 yeast	Sa RN4220 lethal	TcdB inh
CC(C)Nc1cc(C(C)(C)C)nc2c(-c3ccccc3)cnn12	68	2	12	3	-13	0
C=CCNC(=S)NNc1nc2c(c(=O)[nH]1)C1(CCCCC1)Cc1ccccc1-2	85*	-2	-12	3	-18	-1
O=C(Nc1nnc(-c2ccccc2Cl)o1)c1nc2ccccc2s1	100*	0	7	18	99*	0
O=C(COc1ccc(Br)cc1)NC(=S)Nc1ccccc1N1CCOCC1	-4	-10	6	1	-6	0
CC1CN(C(C)CO)C(=O)c2cccc(NC(=O)Nc3ccc(C(F)(F)F)cc3)c2OC1CN(C)C(=O)NC1CCCCC1 (configuration not stated)	1	.	-11	.	-11	.
CC(C)(Oc1ccc(Cl)cc1)C(=O)NC1CC1	5	0	9	-1	1	11*
C[C@@H]1CN([C@@H](C)CO)C(=O)c2c(c3ccccc3n2C)-c2ccccc2CO[C@@H]1CN(C)CC1CC1	.	.	.	.	.	-19
C[C@@H]1CN([C@H](C)CO)C(=O)c2cc(-c3ccc(C(=O)N(C)C)cc3)cnc2O[C@H]1CN(C)C(=O)CN(C)C	.	.	.	.	.	-2
Fc1cccc(F)c1C=NNC(=S)Nc1cccnc1	16	.	11	.	11	.
NC1=NC[C@@H](CC2CCCCC2)N1CCc1cc(C(F)(F)F)cc(C(F)(F)F)c1	100*	-13	.	-2	100*	.
CN1CCN(C(=O)C[C@H]2CC[C@H]3[C@@H](COC[C@H](O)CN3C(=O)Cc3ccccc3)O2)CC1	.	.	.	.	.	0
CCOC(=O)c1cn(C2CC2)c2c(F)c(NCCCN(C)C)c(F)cc2c1=O	7	6	15	-1	4	1
CCOC(=O)c1cc2c(OC)ccc(OC)c2n1CC(=O)c1ccccc1	89*	-1	8	-1	3	2
CCCNC(=O)Nc1ccc2c(c1)OC[C@@H](C)N(Cc1ccc(-c3ccccn3)cc1)C[C@@H](C)[C@@H](OC)CN(C)C2=O	.	.	.	.	.	1
CC(C)(C)C1C=C(C(=O)NC2CC2)OC(OCCCCO)C1 (configuration not stated)	3	.	-4	.	8	.
CCN(CC)S(=O)(=O)c1ccc(N/N=C/c2ccc(O)cc2O)nc1	.	4	.	0	.	.
Cc1ccc(C(=O)Sc2cccccc2=O)cc1	40	-16	.	698*	34	-1
Cc1ccc2oc(-c3ccccc3)c(C(=O)O)c(=O)c2c1	4	-17	.	444*	8	.
C=CCC(CC(=O)NCCO)C(=O)NC(COC(=O)C(CC=C)Cc1ccc(F)cc1)Cc1c[nH]c2ccccc12 (configuration not stated)	0	.	15	.	7	.
COc1ccccc1C(=O)NNC(=S)NC(=O)c1cc(OC)c(OC)c(OC)c1	19	-26	-15	62*	29	2
Cc1ccnc2nc(C(=O)NC3CCCc4ccccc43)nn12 (configuration not stated)	-1	8	16	147*	-2	-1
Cc1ccc2c(c1)NC(=O)[C@@]1(C)C(c3ccccc3)C3COc4ccccc4C3N1C2=O (some centres not stated)	3	.	9	.	-1	.
COc1ccccc1NC(=O)CSc1nc2nc(C)cc(C)c2c(=O)[nH]1	-1	51*	0	1	5	.
CCOc1ccc(Cn2c3ccc(OC)cc3c3nc4ccccc4nc32)cc1	1	65*	4	0	6	3
CCN(CC)c1ccc(/C=N/NC(=O)c2cccc(S(=O)(=O)N3CCOCC3)c2)c(O)c1	.	-9	.	231*	.	1
SMILES	Sa ugtP lethal	MazF activator	Mtb hypoxia inh	PfHsp40 yeast	Sa RN4220 lethal	TcdB inh
CC(C)NC(=O)N(C)C[C@H]1Oc2ccc(NC(=O)c3ccncc3)cc2CC(=O)N([C@H](C)CO)C[C@H]1C	.	.	.	.	.	0
Cn1c(/C=C/c2ccc([N+](=O)[O-])o2)nc2ccccc2c1=O	97*	9	.	0	99*	.
CCCCCn1c(=O)c(C(=O)Nc2cnccn2)c(O)c2ccccc21	99*	4	.	19	74	0
COC(=O)C1=C(C)OC(N)=C(C#N)C1c1c(C)nn(C)c1C (configuration not stated)	14	-4	15	68*	6	-1
NC(=O)c1sc2nnc(-c3ccccc3)c(-c3ccccc3)c2c1N	84*	-12	5	1	2	1
CC1=C(C(=O)Nc2ccccc2)C(c2ccc(C)o2)n2c(sc(=Cc3ccco3)c2=O)=N1 (configuration not stated)	-3	.	9	.	0	.
O=C(CN1C(=O)/C(=C/c2ccccc2)SC1=S)NNC(=O)c1ccccc1O	1	4	3	-1	3	3
CSc1ccc(Cl)c(C(=O)NCCOc2cc(C(C)C)ccc2C)c1	97*	-11	6	3	96*	.
Cn1c(=O)c2c([nH]c(=S)n2CCCc2ccccc2)n(C)c1=O	6	-6	2	0	4	9
O=C(CNS(=O)(=O)c1ccc([N+](=O)[O-])cc1)NN=Cc1ccc(O)cc1O	9	.	13	.	-2	.
Cc1sc(NC(=O)CSc2n[nH]c(N)n2)c(C#N)c1C	.	53*	.	10	.	1
Cc1ccccc1NC(=O)CCC(=O)NN=Cc1cc([N+](=O)[O-])ccc1O	85*	.	16	.	95*	.
COc1cc(/C=N/Nc2nc3ccccc3[nH]2)cc(OC)c1O	.	4	.	1	.	.
CCNC(=O)[C@@H]1[C@@H](CO)[C@@H]2Cn3c(ccc(-c4ccccc4)c3=O)[C@@H]2N1CC	.	.	.	.	.	-8
CN(C)CCN=Cc1c(O)n(CCC2=CCCCC2)c(=O)[nH]c1=O	-1	6	8	1	3	.
COC(=O)Cn1c(=NC(=O)c2ccc([N+](=O)[O-])s2)sc2cc(Br)ccc21	97*	.	11	.	99*	.
COc1ccc(CCn2c(=N)c(C(=O)NCc3ccco3)cc3c(=O)n4ccccc4nc32)cc1OC	2	-14	-1	-1	3	2
CC(NC(=O)c1ccc(F)cc1)c1ccc2c(c1)CCCC2 (configuration not stated)	-16	2	.	0	-10	.
O=C(NC(CO)C(O)c1ccc([N+](=O)[O-])cc1)C(Cl)Cl (configuration not stated)	96*	3	.	-2	89*	2
CCC(C)(C)c1ccc(Oc2cccc(C(=O)O)c2)cc1	-12	-3	1	0	15	-1
O=C(C[C@@H]1C=C[C@H](NC(=O)Nc2cccc(F)c2)[C@@H](CO)O1)NCC1CC1	.	.	.	.	.	1
O=C(CCl)N1c2ccccc2OCC1c1ccccc1 (configuration not stated)	95*	-3	.	1	40	1
O=S(=O)(c1ccc(F)cc1)N1CC[C@@H]2[C@H](CO)Nc3ccc(-c4ccccc4F)cc3[C@@H]21	.	.	.	.	.	1
CCCCn1c(SCC(=O)Nc2nccs2)nc2ccccc2c1=O	5	2	3	0	5	.
Oc1ccccc1-c1cc(-c2ccccc2)no1	-13	7	.	0	-4	.
Cc1cc(C)n(-c2ccc(N3CCOCC3)nn2)n1	5	4	11	36*	-6	.
CN1CCN(C(=O)c2cc(COc3c(F)cccc3F)on2)CC1c1ccccc1 (configuration not stated)	7	2	4	80*	1	1
